The text below walks through data of paper PMC4336329 (PLoS ONE, 2015).

The whole screen tested about 310,000 compounds, of which about 14,000 (4.5%) showed an effect of 50% or more. Effects have a minus sign here. The list comes from a sample in which strong results are over-represented; it also holds similar structures and randomly drawn compounds.
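Note: peak tail current of the secondary pulse compared with the same well before compound.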

Sequence of human ether-à-go-go-related gene (hERG) potassium channel (Q12809 whole entry, looked up): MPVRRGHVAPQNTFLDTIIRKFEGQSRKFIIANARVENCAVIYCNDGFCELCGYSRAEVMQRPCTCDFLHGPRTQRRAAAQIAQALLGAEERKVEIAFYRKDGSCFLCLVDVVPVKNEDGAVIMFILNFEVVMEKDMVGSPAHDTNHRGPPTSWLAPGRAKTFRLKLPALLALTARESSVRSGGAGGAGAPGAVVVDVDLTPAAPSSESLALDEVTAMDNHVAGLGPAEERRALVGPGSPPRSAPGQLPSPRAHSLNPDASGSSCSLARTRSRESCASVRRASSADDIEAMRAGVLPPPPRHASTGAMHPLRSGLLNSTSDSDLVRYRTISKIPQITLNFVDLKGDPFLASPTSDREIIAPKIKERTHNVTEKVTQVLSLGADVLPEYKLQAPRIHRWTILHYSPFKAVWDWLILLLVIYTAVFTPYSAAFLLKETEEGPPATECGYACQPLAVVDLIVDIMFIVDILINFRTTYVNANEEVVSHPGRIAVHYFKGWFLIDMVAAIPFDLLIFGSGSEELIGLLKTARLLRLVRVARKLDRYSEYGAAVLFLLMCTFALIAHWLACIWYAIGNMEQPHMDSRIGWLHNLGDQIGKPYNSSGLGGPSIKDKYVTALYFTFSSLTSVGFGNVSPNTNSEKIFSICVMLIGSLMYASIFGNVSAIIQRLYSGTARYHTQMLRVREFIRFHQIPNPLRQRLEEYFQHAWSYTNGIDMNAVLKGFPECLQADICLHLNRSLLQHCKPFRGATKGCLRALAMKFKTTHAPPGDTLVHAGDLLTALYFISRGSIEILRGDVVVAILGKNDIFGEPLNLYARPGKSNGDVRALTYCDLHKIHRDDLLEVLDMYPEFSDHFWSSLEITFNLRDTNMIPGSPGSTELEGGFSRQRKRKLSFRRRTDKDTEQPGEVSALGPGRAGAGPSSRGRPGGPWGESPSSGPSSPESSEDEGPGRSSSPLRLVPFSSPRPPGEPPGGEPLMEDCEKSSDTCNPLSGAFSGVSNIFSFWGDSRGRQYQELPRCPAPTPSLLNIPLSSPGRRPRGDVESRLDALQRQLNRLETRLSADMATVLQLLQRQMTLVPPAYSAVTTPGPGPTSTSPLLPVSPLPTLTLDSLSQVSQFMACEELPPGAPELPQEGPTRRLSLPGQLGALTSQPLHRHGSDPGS

This experiment addresses human ether-à-go-go-related gene (hERG) potassium channel (human, UniProt Q12809). Nature of the experiment: primary screen, population patch clamp on CHO cells stably expressing hERG; higher = less effect of the substance.
For `OCCC1CN(Cc2nc3c(s2)CCCC3)CCN1CCc1ccccc1` (stereo not shown), the “hERG current change (%, negative = inhibition) at 10uM” value was -61.4%. Next, `CC1=CC(C/C(C)=C/COc2ccc3ccc(=O)oc3c2)OC1=O` (stereo not shown): 2.36%; `O=C1CC[C@H](OCc2ccccc2)CCN1[C@H](CSc1ccccc1)Cc1ccccc1`: -51%. Next, `Cc1ccc(C(=O)c2c3ccc(C(F)(F)F)cc3[n+]([O-])n2CCC[NH3+])cc1.O=C([O-])C(F)(F)F`: -75%. With `O=C(CSc1ccccc1C(=O)NCc1ccccc1)NC1CCCCCCC1`, the “hERG current change (%, negative = inhibition) at 10uM” value is -8.1%.

With `COc1ccc(OCC(=O)NCc2ccc(Cl)cc2)cc1`, the “hERG current change (%, negative = inhibition) at 10uM” value is reported as 1.55%. Turning to `Cc1ccc2cccc(Oc3ncnc4scc(-c5ccc(Cl)cc5)c34)c2n1`, the “hERG current change (%, negative = inhibition) at 10uM” value is given as 3.87%.

In the case of `Cc1ccccc1OCCN1CCC(Cc2ccccc2)CC1.O=C(O)C(=O)O`, the “hERG current change (%, negative = inhibition) at 10uM” value was -58.5%. `COc1cccc(Oc2coc3cc(OC(=O)N4CCOCC4)ccc3c2=O)c1`: the “hERG current change (%, negative = inhibition) at 10uM” value came out at -4.27%. Next, `Cc1ccccc1N1C(=O)CSC1=C(C#N)C#N`: 18.3%; `COC(=O)C1=C(C(=O)OC)[N+]2=C3N(C(=O)NC2(C)C)[C@H](CO)C[C@@]32c3ccccc3N(Cc3ccccc3)[C@@H]12`: -11.2%. Next, `Cc1ccc(NC(=O)CN(C)C(=O)Cc2ccc(Cl)c(Cl)c2)cc1`: 11.8%.

Take `NC(=O)c1sc2nc3c(cc2c1N)CCC3`: the “hERG current change (%, negative = inhibition) at 10uM” value worked out at 8.92%. With `C=CCNC(=S)/N=C/c1c(O)[nH]c(=O)[nH]c1=O` the figure was -52.8%. `CC1(c2ccccc2)NC(=O)N(CC(=O)Nc2ccccc2C(=O)N2CCCCC2)C1=O` (stereo not shown): the “hERG current change (%, negative = inhibition) at 10uM” value came out at 19.7%. With `C#CCOCCOCCOCCNc1nc(N2CCN(C(=O)[C@H]([C@@H](C)CC)n3cc(CCCC[NH3+])nn3)CC2)nc(N2CCN(C(=O)[C@H](CCCC[NH3+])n3cc(CC(C)O)nn3)CC2)n1.[Cl-]` (stereo partly shown) the figure was 14.3%. With `COc1ccc(C(=O)OCC(=O)Nc2c(C)n(C)n(-c3ccccc3)c2=O)cc1OC` the figure was 16.5%; with `O=C(CCCC(=O)N(CC(=O)NC1CCCCC1)Cc1ccccc1)Nc1ccccn1`, -6.57%; with `O=C1CC(NNc2nc3ccccc3s2)C(=O)N1c1ccccc1` (stereo not shown), -1.89%. With `COc1ccc(Oc2c(C)oc3c(CN(C)C)c(O)ccc3c2=O)cc1` the figure was -1.88%.

With `Cc1ccc(-c2csc3nc4c5ccccc5c(NCCCN(C)C)nn4c(=O)c23)cc1`, the “hERG current change (%, negative = inhibition) at 10uM” value is listed as -78%. Turning to `CCC(C)NCCCCOc1cc(C)cc(C(C)C)c1` (stereo not shown), the “hERG current change (%, negative = inhibition) at 10uM” value is recorded as -54.9%. Next, `O=C(Nc1sc2c(c1C(=O)O)CCCC2)c1ccccc1Cl`: 11.9%; `Cl.OC(c1ccccc1)(c1ccccc1)C1CN2CCC1CC2` (stereo not shown): -45.2%. `COc1ccc(CC[NH+](C)CCCN2CC(c3ccccc3)CC2=O)cc1OC.O=C([O-])C(=O)[O-]` (stereo not shown): the “hERG current change (%, negative = inhibition) at 10uM” value is on record as -71.1%. Next, `CNC(=O)NNC(=O)c1csc(Cc2c(Cl)sc3ccc(Cl)cc23)n1`: -52.1%. With `COc1ccc(/C(C)=N/Nc2nc3ccccc3n3cnnc23)cc1OC` the figure was -19.4%; with `CCn1nc(C)c(CN2CCCC(CO)(Cc3cccc(Cl)c3)C2)c1C` (stereo not shown), -40.8%. Consider `COc1ccc([N+](=O)[O-])cc1NC(=O)CCCOc1ccccc1`, for which the “hERG current change (%, negative = inhibition) at 10uM” value was determined as 21.6%. With `CC(C#N)Sc1nnc(-c2ccccc2F)n1C1CC1` (stereo not shown) the figure was 18.2%; with `CSc1ccccc1NC(=O)c1c(Br)cnn1C`, -1.39%; with `O=C(CSc1ccc(Cl)cc1Cl)N1CCC(c2nc3ccccc3s2)CC1`, -14.5%.

For `COc1ccccc1C(=O)Oc1ccc(N2C(=O)CCC2=O)cc1`, the “hERG current change (%, negative = inhibition) at 10uM” value is on record as -0.543%. Next, `S=C(Nc1ccc(Br)cc1Cl)NN1CCOCC1`: -8.03%. Next, `Cc1ccc(CN2CCN(Cc3cccn3-c3ccccn3)CC2CCO)cc1` (stereo not shown): -82%.

Take `CCn1c(=O)c2ccccc2n(Cc2cccc([N+](=O)[O-])c2)c1=O`: the “hERG current change (%, negative = inhibition) at 10uM” value turned out to be 15.3%. In the case of `COc1ccc(C(=O)Nc2ccccc2NC(=O)c2ccco2)c(OC)c1`, the “hERG current change (%, negative = inhibition) at 10uM” value is recorded as -21.9%. With `COc1ccc(CCNC(=O)Cn2nnc(-c3ccccc3F)n2)cc1OC` the figure was 1.44%. Next, `C/C(=N\NC(=O)CN1CCCCC1)c1cccc([N+](=O)[O-])c1`: -25.9%; `CCOc1ccc(S(=O)(=O)Nc2ccc(C(=O)NCC3(N4CCCCC4)CCCCC3)cc2)cc1`: -45.8%. With `O=C(CNC(=O)C(c1ccccc1)c1ccccc1)N/N=C/c1ccc(O)cc1O` the figure was -4.68%; with `COc1cc2c(cc1OC)[C@H](C)N(C(=O)NCc1ccccc1)CC2`, 5.78%; with `COc1ccc([N+](=O)[O-])cc1N(CC(O)Cn1nnc2ccccc21)S(=O)(=O)c1ccc(C)cc1` (stereo not shown), -29.4%.

For `O=C(N/N=C/c1cccc([N+](=O)[O-])c1)C1CC(=O)N(c2ccc(Cl)cc2)C1` (stereo not shown), the “hERG current change (%, negative = inhibition) at 10uM” value is -82.1%. `CN(C)C(=C(C#N)C#N)N1CCN(c2ccc(Cl)c(Cl)c2)CC1`: the “hERG current change (%, negative = inhibition) at 10uM” value is given as -63.2%. With `Cc1ccc(NC(=O)Nc2cccc(Cl)c2)c(C(=O)O)c1` the figure was 19.6%.
